Results from PubChem BioAssay (EPA / NIEHS).
Activity calls are given as the source filed them. How the source made its calls: active means hit-call score of the fitted dose curve at least 0.9, where 1 is the maximum; inactive means score below 0.9.

Legend:
[1] = read-out: E-selectin (Homo sapiens) (UniProt P16581); test: BSK_SAg_Eselectin: BioMAP Diversity Plus: SAg Assay for Eselectin Biomarker Activity (AID 2283091); conditions: primary human HUVEC with PBMC; actives raise or lower the signal
Outline: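 Endpoint values derive from bidirectional fitting relative to DMSO, using ELISA-measured E-selectin in a human vascular co-culture (umbilical vein endothelium plus PBMC) sampled 24 h after dosing.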

[2] = read-out: Monokine induced gamma interferon (MIG), CXCL9 (gene 4283); test: BSK_SAg_MIG: BioMAP Diversity Plus: SAg Assay for Monokine induced gamma interferon (MIG) Biomarker Activity (AID 2283092); conditions: primary human HUVEC with PBMC; actives raise or lower the signal
Outline: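 Endothelial cells and PBMC were co-cultured, exposed to test chemicals, and sampled 24 h later. MIG was measured by ELISA, and responses were fitted in both directions relative to DMSO.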

[3] = BSK_SAg_PBMCCytotoxicity: PBMC Cytotoxicity Assessment in the BioMAP Diversity Plus: SAg Assay (AID 2283093); conditions: primary human HUVEC with PBMC;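 further: PBMC viability measured as Alamar Blue reduction fluorescence at 546/580 nm; fitted both ways against DMSO so a hit may be loss or gain of signal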;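 on AC50: PBMC superantigen activated with SEB plus TSST-1 one hour after compound addition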
Outline: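 Compound added to 75,000 PBMC/well for 1 h; SEB and TSST-1 then added at 20 ng/mL final each; 90 h incubation; Alamar Blue 6 h; read 546/580 nm ex/em. Activity fitted bidirectionally relative to DMSO baseline.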

[4] = read-out: Interleukin-8 (IL8), CXCL8 (gene 3576); test: BSK_SAg_IL8: BioMAP Diversity Plus: SAg Assay for Interleukin-8 (IL8) Biomarker Activity (AID 2283094); conditions: primary human HUVEC with PBMC; actives raise or lower the signal
Outline: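 Human umbilical vein endothelial cells co-cultured with PBMC, stimulated with superantigen; IL-8 measured by ELISA 24 h after chemical dosing. Bidirectional fitting versus DMSO; SRB staining in parallel cultures tracks cytotoxicity.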

[5] = BSK_SAg_Proliferation: Cell Proliferation Assessment in the BioMAP Diversity Plus: SAg Assay (AID 2283095); conditions: primary human HUVEC with PBMC
Outline: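 Human umbilical vein endothelial cells co-cultured with PBMC; sulforhodamine B total-protein staining (0.1% SRB after 10% TCA fixation, absorbance 560 nm) at 96 h in sub-confluent culture. Fitted bidirectionally against DMSO.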

[6] = BSK_SAg_SRB: Viability Assessment in the BioMAP Diversity Plus: SAg Assay (AID 2283096); conditions: primary human HUVEC with PBMC;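 further: cells read one day after compound addition; hits may be either gain or loss of signal compared with DMSO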
Outline: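 Total protein by sulforhodamine B staining, 24 h after dosing, in HUVEC–PBMC co-culture; DMSO-referenced bidirectional fitting.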

Measured: AC50

E-selectin (Homo sapiens), sequence (P16581 whole entry, looked up): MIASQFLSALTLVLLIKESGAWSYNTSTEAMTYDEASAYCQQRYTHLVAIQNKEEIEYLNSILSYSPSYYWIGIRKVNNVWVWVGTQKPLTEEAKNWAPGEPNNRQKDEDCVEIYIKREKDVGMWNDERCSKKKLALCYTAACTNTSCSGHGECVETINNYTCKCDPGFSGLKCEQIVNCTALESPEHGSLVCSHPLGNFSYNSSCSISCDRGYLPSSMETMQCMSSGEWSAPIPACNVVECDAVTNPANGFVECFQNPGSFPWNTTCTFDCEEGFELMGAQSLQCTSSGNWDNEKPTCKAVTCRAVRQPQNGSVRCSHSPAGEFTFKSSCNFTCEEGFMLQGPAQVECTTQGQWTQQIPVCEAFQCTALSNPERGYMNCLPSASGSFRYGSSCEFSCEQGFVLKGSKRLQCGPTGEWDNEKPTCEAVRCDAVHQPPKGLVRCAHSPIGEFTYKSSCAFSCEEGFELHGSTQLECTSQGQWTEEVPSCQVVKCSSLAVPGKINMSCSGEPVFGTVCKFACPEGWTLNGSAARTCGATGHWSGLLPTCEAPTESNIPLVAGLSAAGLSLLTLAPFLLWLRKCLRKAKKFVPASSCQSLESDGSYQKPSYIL

C[C@]12C=CC(=O)C=C1CC[C@H]1[C@@H]3C[C@@H](O)[C@](O)(C(=O)CO)[C@@]3(C)C[C@H](O)[C@@]12F
inactive: [2] | [3] | [4] | [5] | [6]
active: [1] 3.66 µM

Cn1c(=O)c2[nH]cnc2n(C)c1=O
inactive: [1] | [2] | [3] | [4] | [5] | [6]

C[Si](C)(C)C(F)(F)C(F)(F)C(F)(F)F
inactive: [1] | [2] | [3] | [4] | [5] | [6]

O=C(O)[C@H](O)[C@@H](O)C(=O)O
inactive: [1] | [2] | [3] | [4] | [5] | [6]

Nc1ccn([C@@H]2O[C@H](CO)[C@@H](O)[C@@H]2O)c(=O)n1
active: [1] 8.71 µM | [3] 12 µM | [5] 14.1 µM | [6] 20 µM
inactive: [2] | [4]

COc1cc2c(c(OC)c1OC)-c1ccc(OC)c(=O)cc1[C@@H](NC(C)=O)CC2
active: [5] 0.34 µM | [6] 0.204 µM
inactive: [1] | [2] | [3] | [4]

OCCC(F)(F)C(F)(F)C(F)(F)C(F)(F)F
inactive: [1] | [2] | [3] | [4] | [5] | [6]

O=C(O)c1ccc2c(c1)nc(C(=O)NC1CCN(C3CC3)CC1)n2Cc1cc(-c2ccc(Cl)s2)on1
inactive: [1] | [2] | [3] | [4] | [5] | [6]

O=S1(=O)CCCO1
inactive: [1] | [2] | [3] | [4] | [5] | [6]

CC(C)CCCCCCOC(=O)C1CCCCC1C(=O)OCCCCCCC(C)C (stereo unspecified)
inactive: [1] | [2] | [4] | [5] | [6]
active: [3] 3.51 µM

FC(F)C(F)(F)COCC1CO1 (stereo unspecified)
inactive: [1] | [2] | [3] | [4] | [5] | [6]

CCCCCCCCN(C)C
inactive: [1] | [2] | [3] | [4] | [5] | [6]

O=C(O)c1cccc(C(=O)O)c1
inactive: [1] | [2] | [3] | [4] | [5] | [6]

CNC(C)=O
inactive: [1] | [2] | [3] | [4] | [5] | [6]

C=CN1CCCC1=O
inactive: [1] | [2] | [3] | [4] | [5] | [6]

CCCCCCCCCCCCCCO
active: [1] 36.3 µM | [2] 39.4 µM | [3] 30.3 µM | [4] 31.8 µM | [5] 27.7 µM | [6] 32.4 µM

NCC(F)(F)C(F)(F)C(F)(F)C(F)(F)F
inactive: [1] | [2] | [3] | [4] | [5] | [6]

C[C@@H](Oc1ccc(CNC(=O)c2cccnc2Oc2ccc3c(c2)OCO3)c(F)c1)C(=O)O
inactive: [1] | [2] | [3] | [4] | [5] | [6]

c1ccc2cc3ccccc3cc2c1
inactive: [1] | [2] | [3] | [4] | [5] | [6]

OC[C@H]1O[C@@](CO)(O[C@H]2O[C@H](CO)[C@@H](O)[C@H](O)[C@H]2O)[C@@H](O)[C@@H]1O
inactive: [1] | [2] | [3] | [4] | [5] | [6]

OC[C@H]1O[C@@H]2O[C@H]3[C@H](O)[C@@H](O)[C@@H](O[C@H]4[C@H](O)[C@@H](O)[C@@H](O[C@H]5[C@H](O)[C@@H](O)[C@@H](O[C@H]6[C@H](O)[C@@H](O)[C@@H](O[C@H]7[C@H](O)[C@@H](O)[C@@H](O[C@H]1[C@H](O)[C@H]2O)O[C@@H]7CO)O[C@@H]6CO)O[C@@H]5CO)O[C@@H]4CO)O[C@@H]3CO
inactive: [1] | [2] | [3] | [4] | [5] | [6]
